NPC1 prom act = activators of NPC1 promoter; Potency, µM (top dose mostly 9.22 µM), for inactives: top-dose activation, hits mostly activators; 320,000 compounds, 2.4% hits; Huh7 NPC1 promoter luciferase reporter, 24 h; AID 485313; note: % of control where 0% means no effect; nearly all actives have a fitted effect of over 60% in size
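Huh7 cells stably carrying NPC1 promoter–luciferase, plated in Opti-MEM with 10% FBS for 2 h, were exposed to compound in DMSO for 24 h at 37 °C; luciferase reagent was added for 10 min and luminescence read.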
FLuc counter = inhibits or activates purified firefly luciferase, miR-21 counter-screen | purified FLuc, Km substrates, luminescence inhibition | AID 588342 | 360,000 compounds, 6.9% hits | P08659 | Potency, µM (doses to about 57.5 µM), for the others: top-dose activity change, negative = inhibition, usual class: inhibitors;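 note: plate controls were vehicle for no effect and reference inhibitor for full effect; nearly all actives have a fitted effect of over 55% in size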
Target sequence (P08659 whole entry, looked up): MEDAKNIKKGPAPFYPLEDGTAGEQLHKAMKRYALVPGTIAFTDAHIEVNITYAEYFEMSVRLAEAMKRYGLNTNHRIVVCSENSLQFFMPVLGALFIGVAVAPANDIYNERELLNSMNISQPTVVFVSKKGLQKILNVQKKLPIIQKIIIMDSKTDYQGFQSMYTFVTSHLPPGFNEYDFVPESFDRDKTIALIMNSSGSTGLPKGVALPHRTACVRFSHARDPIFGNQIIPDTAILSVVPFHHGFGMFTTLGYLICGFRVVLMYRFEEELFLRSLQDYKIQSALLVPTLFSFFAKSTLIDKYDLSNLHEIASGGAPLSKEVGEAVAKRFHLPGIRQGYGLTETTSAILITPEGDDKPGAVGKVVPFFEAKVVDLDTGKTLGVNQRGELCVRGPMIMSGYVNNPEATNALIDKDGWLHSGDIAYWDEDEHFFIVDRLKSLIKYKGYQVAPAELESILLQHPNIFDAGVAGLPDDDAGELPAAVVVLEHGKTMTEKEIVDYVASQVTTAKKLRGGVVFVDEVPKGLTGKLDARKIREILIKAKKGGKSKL
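Purified P. pyralis luciferase, 10 nM final, with Km-level 10 uM D-luciferin and 10 uM ATP in 50 mM Tris acetate pH 7.5, 10 mM Mg acetate, 0.01% Tween-20, 0.05% BSA; 6-point qHTS titration about 60 µM downward; luminescence read.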
SMN2 splice up = SMN2 splice variant enhancement | HEK293 SMN2-luciferase splicing reporter, luminescence, 30-36 h | Potency, µM (top dose mostly 46.1 µM), inactives show top-dose activity change, positive = activation, actives largely listed as activators | 210,000 compounds, 2.8% hits; note: % of control where 0% means no effect; nearly all actives have a fitted effect of over 55% in size
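qHTS luciferase splicing reporter: luminescence rises when SMN2 exon 7 is included in transfected HEK293 cells. Compound exposure lasted 30-36 h at 37C, with 4.5 mM final sodium butyrate as control, followed by a ONE-Glo read.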
ELG1 genotoxic = genotoxicity induction in ELG1-luciferase HEK293T cells | HEK293T ELG1-luciferase reporter, luminescence, 16 h | Potency, µM (series often up to 46 µM), inactives show at the top dose activity change, positive = activation, usual class: activators | 330,000 compounds, 1.3% hits | AID 504466; note: % of control where 0% means no effect; nearly all actives have a fitted effect of over 60% in size
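Reporter readout depends on ELG1 protein level, which increases with genetic stress. After 16 hr compound exposure at 37 °C, luciferase activity was quantified using ONE-Glo.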
ELG1 DNA repair = ELG1-dependent DNA repair inhibition | 330,000 compounds, 2.3% hits | Potency, µM (highest dose often 46.1 µM), for inactives: top-dose activity change, negative = inhibition, hits mostly inhibitors | HEK293T ELG1-luciferase reporter, luminescence, 16 h; DNA damage induced by 5-fluorouridine | AID 504467; note: % is set by controls: 0 for no effect and ±100 for the full control effect; nearly all actives have a fitted effect of over 55% in size
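In this reporter screen, reduction of luminescence relative to DMSO vehicle indicated activity. Compounds and 5-fluorouridine were added together to 2,000 cells per well, incubated for 16 hr at 37 °C, then developed with ONE-Glo.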
Rab9 prom act = Rab9 promoter activation | Huh7 Rab9 promoter-luciferase reporter, luminescence, 24 h | 320,000 compounds, 2.8% hits | Potency, µM (series often up to 9.22 µM), inactives show at the top dose activation, negative = inhibition, most hits filed as activators; note: % of control where 0% means no effect; nearly all actives have a fitted effect of over 60% in size
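Huh7 cells stably carrying Rab9 promoter–luciferase reporter, plated 1500 cells/well, compound added after 2 h and incubated 24 h at 37 °C; luciferase luminescence then read after 10 min with detection reagent.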
An asterisk follows results filed as active; ? = inconclusive; / = no result shown; [ ] = another dose, or the depositor's remark. Sampled rows, rich in hits. Any-hit rate of the full collection: about 9.4%. Calls come from the whole dose curve; as a rule, active = well fitted curve in the direction sought with a large enough effect; inconclusive = small, poorly fitted or top-dose-only effect, or another doubt; inactive = no such curve, though single readings can be large; an effect the other way counts as inactive or inconclusive. Potency is the fitted concentration of half-maximal effect.

SMILES	NPC1 prom act	FLuc counter	SMN2 splice up	ELG1 genotoxic	ELG1 DNA repair	Rab9 prom act
CCCOc1ccc(N2CC(C(=O)Nc3ccccc3C(=O)NCc3ccco3)CC2=O)cc1 (centres undefined)	-3%	2%	6%	-18%	18µM*	-3%
COc1ccc(Cn2c3nc4ccccc4nc3c3c(=O)n(Cc4ccco4)cnc32)cc1	1%	-16%	12%	-5%	?	0%
Cc1ccc2nc(-c3ccc(NC(=O)COc4ccc(Cl)c(C)c4)cc3)sc2c1	/	21µM*	14µM*	/	/	/
c1ccc2c(c1)oc1c(Nc3ccc(CN4CCOCC4)cc3)ncnc12	2.2µM*	8.5µM*	-92%	2.1µM*	?	?
Cc1nc2c(-c3ccccc3)cnn2c(N2CCOCC2)c1C	2.5µM*	3µM*	/	6.5µM*	?	1.3µM*
O=C(O)CN1C(=O)/C(=C/c2cccc(Cl)c2)Oc2ccccc21	-5%	13µM*	/	-1%	1%	3%
CN(C)c1ccc(/C=C/c2noc(-c3ccccc3O)n2)cc1	/	0.67µM*	-24%	/	/	/
COc1ccc2cc(-c3nc(Cl)c4c5c(sc4n3)CCCC5)c(=O)oc2c1	/	?	3%	/	/	/
Cc1ccc(-n2ncc(C(=O)NCc3ccccc3)c2C2CCN(C(=O)OC(C)(C)C)CC2)cc1	/	1%	/	/	/	/
CN(C)c1ccc(/C=N/NC(=O)c2cccc(N3CCCC3=O)c2)cc1	4%	11µM*	4%	9%	?	15%
O=C(Nc1nccs1)c1ccc(COc2ccc(F)cc2)o1	?	15µM*	15%	3%	-26%	?
COC1CCC(C(=O)c2ccc3nc4c(cc3c2)CCCO4)CC1 (centres undefined)	/	/	13µM*	/	/	/
COCCCNC(=O)CN1C(=O)c2cccnc2Sc2ccccc21	/	2%	/	/	/	/
CC(=O)c1cnc(Nc2cccc(C)c2)s1	?	?	18µM*	11%	?	2.5µM*
CCN(CC)S(=O)(=O)c1cc(NC(=O)c2cc(-c3ccccn3)nc3ccccc23)ccc1C	-2%	-11%	-15%	-17%	8.2µM*	2%
Cc1ncc(CO)c(CO)c1O	-3%	5%	6%[20.6 µM]	2%	22%	-5%
COc1ccc(NC(=O)Cn2c(=O)oc3cc(S(=O)(=O)NCc4ccccc4)ccc32)c(OC)c1	/	-12%	/	/	/	/
Cc1cccc(Nc2nnc(SCC(=O)NCc3cccs3)s2)c1	7%	11µM*	5%	6%	19%	11%
COc1ccc(-n2c(-c3ccc(Br)cc3)c[n+]3c2CCC3)cc1	-21%	0%	-67%	-16%	1.8µM*	-21%
CCC(=O)N1CCc2cc(CNC(=O)Cc3ccc(F)cc3)ccc21	/	1%	/	/	/	/
O=C(c1ccc(CSCc2ccccc2F)o1)N1CCN(c2ccc(N3CCOCC3)nn2)CC1	-3%	?	-47%	-31%	18µM*	0%
CCCN(CCC)C(=O)c1nn(C)c2c1CSc1ccccc1-2	/	-2%	/	/	/	/
C/C(=N\Nc1nc2ccccc2[nH]1)c1ccccn1	?	0.85µM*	/	2.5µM*	?	29%
Clc1ccc2ccc3cccnc3c2n1	1%	-3%	/	-1%	7%	-9%[1.84 µM]
CCc1cccc(C)c1NC(=O)c1cc(C)nc2c1c(C)nn2-c1cccc(Cl)c1C	/	-1%	/	/	/	/
SMILES	NPC1 prom act	FLuc counter	SMN2 splice up	ELG1 genotoxic	ELG1 DNA repair	Rab9 prom act
CCCCC(=O)Nc1ccc(C(=O)OCc2cc(=O)n3ccsc3n2)cc1	/	-3%	/	/	/	/
CCC(=O)Nc1ncnc2ncn(C(=O)CC)c12	/	/	-5%[9.22 µM]	/	/	/
COc1ccc(-c2csc(NC(=O)CSCC(=O)Nc3cc(C)on3)n2)cc1	8%	?	/	1%	3%	1%
O=C(N/N=C/c1cccc2ccccc12)c1ccc(CN2CCOCC2)cc1	-4%	17µM*	/	-8%	-25%	1%
Cc1c(NC(=O)C(C)OC(=O)/C=C/c2ccc3c(c2)OCO3)c(=O)n(-c2ccccc2)n1C (centres undefined)	0%	15µM*	7%	8%	-12%	7%
O=C(c1cc(-c2ccccc2)on1)N1CCN(C(=O)c2ccco2)CC1	0%	?	20%	?	?	0%
CC(C)c1ccc(C2N=C(N)Nc3nc4ccccc4n32)cc1 (centres undefined)	/	1%	?	/	/	/
Cc1cccc(OCC(=O)N2CCC(c3nc4ccccc4o3)CC2)c1C	/	-17%	/	/	/	/
O=C(Nc1nccs1)c1c(O)c2c([nH]c1=O)CCCC2	?	?	/	8%	?	2.2µM*
O=C1c2ccccc2C(=O)N1OCc1ccccc1[N+](=O)[O-]	-1%	17µM*	1%	-1%	13%	-3%
COc1ccc(-c2nc(C)c(CCNC(=O)c3cccs3)s2)cc1OC	/	17µM*	/	/	/	/
NC(C(=O)O)C(CC(=O)O)c1ccc(Cl)cc1 (centres undefined)	/	/	0%	/	/	/
COc1cc(OC)c(N(C)C(=O)c2cn(C3CCCC3)c(=O)c3c2c2ccccc2n3C)cc1Cl	/	1%	-28%	/	/	/
CCn1ccc(C(=O)Oc2ccc(Cl)cc2)n1	3%	7.6µM*	-11%	2%	14%	-4%
Cc1ccc(C)c2[nH]c(=O)c(CN(CCN3CCCC3)C(=O)Nc3cccc(Cl)c3)cc12	-16%	-2%	-16%	-7%	15µM*	-14%
O=C(NNc1nc2ccccc2s1)C1CC1	3%	-14%	7%	2%	18%	1%
COc1ccc(Cl)cc1NC(=O)CCCn1c(C)c2cnn(-c3ccccc3)c(=O)c2c1C	/	-1%	-11%	/	/	/
Clc1ccc(-c2csc(N3CCSCC3)n2)cc1	1%	12µM*	14%	?	?	23%
O=C(/C=C/Nc1ccccc1C(F)(F)F)c1ccco1	2µM*	1.2µM*	10µM*	2.9µM*	?	0.71µM*
Cc1ccc2c(=O)cc(C(=O)Nc3sc4c(c3C(=O)NCc3ccco3)CCC4)oc2c1	/	-2%	3%	/	/	/
CCOc1ccc(C(=O)NCC(=O)OCC(=O)Nc2ccc(C)c(S(=O)(=O)N(C)C)c2)cc1	-3%	4.8µM*	1%	2%	15%	-3%
Cc1cccc(C(=O)N/N=C/c2ccc[nH]2)c1	5%	?	9%	13%	?	0%

From PubChem
